In PubChem BioAssay AID1259417 (TB Discovery Research, Infectious Disease Research Institute, 2018):
The whole screen tested about 1,100 compounds, of which about 760 (69%) were called active. The rule behind the calls is not given here. The set was probably picked from earlier hits. The list shows a part of the results.

Assay: M. tuberculosis growth inhibition, HTS (AID 1259417);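 note: bacteria grown with compound for 5 days at 37 °C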
Details: stronger effect = higher value, concentration not given here
[1] = M. tuberculosis DsRed fluorescence growth inhibition
[2] = M. tuberculosis growth inhibition

Row | Structure (SMILES) | inhibition [1] | inhibition [2]
1 | COc1ccc(Cl)cc1NC(=O)CC12CC3CC(CC(C3)C1)C2 | 10.7% (inactive) | 2.06%
2 | O=C1c2cccc3cccc(c23)C(=O)N1CC1CCN(CC(O)COc2ccc3ccccc3c2)CC1 (stereo not given) | 37.2% (active) | 31.4%
3 | Cc1cccc(NC(=S)NCCN2CCN(c3ccc(F)c(Cl)c3)CC2)c1C | 9.39% (inactive) | -14%
4 | CCOC(=O)COc1ccc(C=C2Oc3cc(OC)ccc3C2=O)cc1 | 60.8% (active) | 79.9%
5 | COc1cccc(NC(=O)CSc2nnc(-c3ccc(Br)cc3)o2)c1 | 17.3% (inactive) | 19.2%
6 | Cc1cccc(NC(=O)c2cc(-c3cccs3)nc3ccccc23)n1 | 8.52% (inactive) | 22.7%
7 | CC(C)(C)NC(=O)COC(=O)c1snc(C(=O)NC2CCCCC2)c1N | 21.4% (active) | 66.6%
8 | O=c1c2ccccc2[nH]c(=S)n1CCCN1CCN(c2cccc(Cl)c2)CC1 | 14.1% (inactive) | -11.2%
9 | CC(=N/N=C1\NC(=O)C(Cc2ccc(F)cc2)S1)c1ccc(Cl)cc1 (stereo not given) | 8.19% (inactive) | -27.8%
10 | CCOC(=O)COc1ccc2cc(-c3nc4ccccc4s3)c(=O)oc2c1 | 88.6% (active) | 86.2%
11 | COC(=O)c1ccc(OCC(=O)Nc2ccccc2F)cc1 | 14.1% (active) | 74.2%
12 | CCC(=O)Oc1ccc(C(=O)Nc2cc3oc4ccccc4c3cc2OC)cc1 | 12% (inactive) | 10.7%
13 | Cc1cc(C)c2c(c1)c(-c1ccccc1)c(-c1ccccc1)n2CC(O)CN1CCN(CCO)CC1 (stereo not given) | 48.4% (active) | 39.3%
14 | Cn1nc([N+](=O)[O-])nc1Sc1nnc(-c2cccnc2)o1 | 87.1% (active) | 91.2%
15 | COc1ccccc1-c1nnc(Nc2nc3c(F)cccc3s2)o1 | 30.8% (active) | 84.8%
16 | COC(=O)c1c(-c2ccccc2)csc1NC(=O)c1cc(OC)cc(OC)c1 | 4.19% (inactive) | -6.55%
17 | COC(=O)COc1ccc2c(=O)c(Oc3ccccc3)c(C)oc2c1 | 77.7% (active) | 88.9%
18 | O=C(C1CCN(c2nnc(-n3cccc3)s2)CC1)N1CCc2ccccc2C1 | 70.1% (active) | 84.1%
19 | CC(=O)OCCNc1cc(SCc2ccco2)c2nonc2c1[N+](=O)[O-] | 14.7% (inactive) | 11.3%
20 | Cc1ccc(OCC(O)CN2CCN(CC(O)COc3ccc(C)cc3C)CC2)c(C)c1 (stereo not given) | 6.73% (active) | 45.2%
21 | O=C(Cc1ccc(F)cc1)Nc1ccc(Cl)c(C(F)(F)F)c1 | 50.9% (active) | 31.5%
22 | Cc1cn2c3c(=O)[nH]c(=O)n(C)c3nc2n1CCCNc1ccccc1 | 34.8% (active) | 31.6%
23 | O=C(CSc1nc2ccccc2c(=O)[nH]1)NCc1ccccc1 | 101% (active) | 100%
24 | CCOc1ccc(NCCC(=O)c2cccs2)cc1 | -0.257% (inactive) | -9.66%

Row | Structure (SMILES) | inhibition [1] | inhibition [2]
25 | COc1ccc(OC(C)C(=O)Nc2ccc(I)cc2)cc1 (stereo not given) | 76% (active) | 79.3%
26 | CCC(C)NC(=O)c1ccc(NC(=O)C2(c3ccccc3)CCCC2)cc1 (stereo not given) | 31.9% (active) | 42.8%
27 | O=C1Nc2ccccc2/C1=N/N=C/C1=C(N2CCOCC2)C(=C\c2ccccc2)/CC1 | -1.05% (inactive) | -11.8%
28 | Cc1ccc(CN=c2c([N+](=O)[O-])nn(-c3cccc(Cl)c3)n2O)cc1 | 99.8% (active) | 100%
29 | Cc1nc2ccc(C(=O)OCc3cccc(F)c3)cc2nc1C | 19.1% (active) | 60.3%
30 | Cc1cc(C)c2[nH]c3ccccc3c2n1 | 100% (active) | 101%
31 | O=C(Nc1ccccc1-c1ccccc1)C(Cl)(Cl)Cl | 100% (active) | 99.6%
32 | CC(C)(C)c1cnc(NC(=O)c2ccccc2O)s1 | 71.4% (active) | 28.1%
33 | Cc1cc(OCCCCn2ccnc2)ccc1C(C)C | 99.8% (active) | 98.9%
34 | CCOC(=O)c1c(NC(=O)c2cccc(OC(C)=O)c2)sc(CC)c1-c1ccccc1 | 2.11% (inactive) | -5.86%
35 | O=C(Nc1ccc(N2CCN(Cc3ccccc3F)CC2)cc1)c1ccc([N+](=O)[O-])o1 | 100% (active) | 99.7%
36 | O=C(CCN1C(=O)c2ccccc2C1=O)Oc1cccc2cccnc12 | 99.5% (active) | 100%
37 | O=C(COc1ccc(C(=O)NCc2ccccc2)cc1)OC1CCCCC1 | 37.7% (active) | 52.9%
38 | CC1=Nc2c(ccc3cccnc23)C1(C)C | 8.5% (active) | 35.9%
39 | COc1cc(C(=O)Nc2sc3c(c2C(=O)NCC2CCCO2)CCC3)cc(OC)c1OC (stereo not given) | -3.52% (inactive) | -31.7%
40 | COc1ccc(C(=O)C(CN2CCCCC2)c2ccccc2)cc1 (stereo not given) | 31.4% (active) | 66.8%
41 | O=S(=O)(Nc1cccc2cccnc12)c1ccc(Br)cc1 | 73.1% (active) | 91.6%
42 | Cc1sc(NC(=O)c2cc3ccccc3oc2=O)c(C(=O)OC(C)C)c1C | 6.18% (inactive) | 28.3%
43 | COc1cccc(OCC(=O)c2ccc(Br)cc2)c1 | -3.18% (inactive) | -10.7%
44 | Cc1ccc2oc(-c3cc(NC(=O)Cc4ccccc4)ccc3Cl)nc2c1 | 88% (active) | 49.9%
45 | O=C(Nc1nnc(-c2ccc3c(c2)CCCC3)o1)c1ccccc1F | 49% (active) | 79.6%
46 | CCOC(=O)CSc1ncc(-c2cccc(Cl)c2)cn1 | 15% (active) | 70.5%
47 | Cc1cc(=O)[nH]c(-n2nc(C)cc2C)n1 | 91.4% (active) | 94.9%
48 | O=C(Nc1nnc(-c2ccc(Br)cc2)o1)c1ccc(Cl)s1 | 32.9% (active) | 79.2%

Row | Structure (SMILES) | inhibition [1] | inhibition [2]
49 | Cc1ccc(-c2nsc(SCC(=O)Nc3ccc4c(c3)OCO4)n2)cc1 | 9.75% (inactive) | 1.51%
50 | O=S(Cc1ccccc1)c1nc2ccccc2s1 (stereo not given) | 51.3% (active) | 74.9%
51 | COC(=O)COc1ccc2cc(-c3ccc(OC)c(OC)c3)c(=O)oc2c1 | 26.7% (active) | 45%
52 | Cc1c(CNC(=O)c2cnn3c2NC(c2ccc(Br)cc2)CC3C(F)(F)F)cnn1C (stereo not given) | 57.6% (active) | 17.9%
53 | O=S1(=O)C=C(Sc2nc3ccccc3s2)c2ccccc21 | 100% (active) | 99.8%
54 | O=C(CSc1nnc(Cc2ccccc2)o1)Nc1nccs1 | 1.22% (inactive) | -3.79%
55 | C=CCc1cc(C)ccc1OCCCCn1ccnc1 | 99.4% (active) | 100%
56 | O=C(CC(O)(C(F)(F)F)C(F)(F)F)Nc1ccc(Cl)c(Cl)c1 | 100% (active) | 101%
57 | Brc1ccc2ncnc(Nc3ccc(N4CCCC4)cc3)c2c1 | 100% (active) | 99.7%
58 | O=C(CCc1ccccc1)NC(=S)Nc1ccc(N2CCCCC2)cc1 | 82.8% (active) | 59.4%
59 | COc1ccc(-c2c(C)oc3cc(OCC(=O)OC(C)C)ccc3c2=O)cc1OC | 13.8% (active) | 67.7%
60 | C=CCOC(=O)COc1ccc2cc(-c3ccccc3)c(=O)oc2c1 | 93.1% (active) | 97%
61 | O=C(NCc1ccco1)c1cc([N+](=O)[O-])cc([N+](=O)[O-])c1 | 97.8% (active) | 93.5%
62 | CCOC(=O)N1CCN(CCC(=O)c2ccc(Cl)cc2)CC1 | 25.5% (active) | 58.7%
63 | O=C(COc1ccc(-c2ccccc2)cc1)OC1CCCCC1 | 26.1% (active) | 58.6%
64 | O=c1nc2c(O)cccn2c2c1c(=O)[nH]c1ccccc12 | -3.23% (inactive) | -27.6%
65 | COc1cc(C(=O)Nc2sc3c(c2C(N)=O)CCCC3)c(Br)c(OC)c1OC | 27.3% (inactive) | 4.82%
66 | Cc1ccc(Nc2nc(N3CCN(C)CC3)nc(N)c2[N+](=O)[O-])cc1C | 61.4% (active) | 61.7%
67 | CCC(C)c1ccc(OCCn2ccnc2)cc1 (stereo not given) | 99.2% (active) | 99.6%
68 | COC(=O)COc1ccc(NC(=O)COc2ccc(C(C)(C)C)cc2)cc1 | 98.8% (active) | 99.4%
69 | COCCn1nnnc1C(c1cc2cc(OC)ccc2[nH]c1=O)N1CCC(Cc2ccccc2)CC1 (stereo not given) | 6.25% (inactive) | -12.1%
70 | Cn1c(COc2cccc3ccccc23)nnc1SCC(=O)OC1CCCCC1 | 76.6% (active) | 92.4%
71 | C=CCNc1nnc(Sc2ncccc2[N+](=O)[O-])s1 | 97.9% (active) | 98.2%
72 | Cc1cc(OC(=O)C2CC2)c2c3c(c(=O)oc2c1)CCCC3 | 22% (inactive) | 21.7%

Row | Structure (SMILES) | inhibition [1] | inhibition [2]
73 | CCN(CC)S(=O)(=O)c1ccc(Cl)c(C(=O)Oc2cccc3cccnc23)c1 | 100% (active) | 99.3%
74 | CC(C)N=c1cc2n(-c3ccc(Cl)cc3)c3ccccc3nc-2cc1Nc1ccc(Cl)cc1 | 100% (active) | 99.5%
75 | CCn1cc(C(=O)O)c(=O)c2cc(F)c(N3CCN(C)CC3)cc21 | 94.8% (active) | 94.2%
76 | Cc1ccccc1C(=O)Nc1sc2c(c1C(=O)N1CCN(Cc3ccccc3)CC1)CCCCC2 | -0.558% (inactive) | -12.1%
77 | CCOC(=O)c1c(-c2ccc(C)o2)csc1NC(=S)NC(=O)N(C)C | 2.65% (inactive) | -1.32%
78 | CSc1ncc(C(=O)Nc2cccc(C(F)(F)F)c2)cn1 | 12.9% (inactive) | 15.6%
79 | O=C(Nc1ccc(Cl)cc1C(F)(F)F)c1ccc([N+](=O)[O-])o1 | 60.7% (active) | 58.1%
80 | CCOc1cccc(C(=O)Nc2sc3c(c2C(N)=O)CCC3)c1 | -0.558% (inactive) | -34.5%
81 | COc1ccccc1-c1cnn2c(Nc3cccc(Cl)c3)cc(C)nc12 | 32.5% (active) | 72.2%
82 | O=C(Nc1nc(-c2ccccc2)c(-c2ccccc2)o1)c1ccc(F)cc1 | 93.6% (active) | 93.3%
83 | c1ccc2cc3nc4c(ccc5ccccc54)nc3cc2c1 | 97.7% (active) | 99%
84 | CCOC(=O)C=CC(=O)Nc1nc(-c2ccccc2)cs1 | 41.3% (active) | 56%
85 | NC(=O)c1c(NC(=O)c2cc(Cl)ccc2Cl)sc2c1CCCCCC2 | -5.89% (inactive) | -25.5%
86 | O=C(Nc1nnc(-c2ccc(Cl)s2)o1)C1CCCCC1 | 49.3% (active) | 59.3%
87 | Cc1ccc(-c2nnc(NC(=O)c3ccc([N+](=O)[O-])o3)o2)c(C)c1 | 97.8% (active) | 98.1%
88 | Cc1ccc(C)c(OCC(=O)Nc2ccc(C(=O)OC(C)C)cc2)c1C | 8.22% (inactive) | -22.5%
89 | COC(=O)c1ccc(NC(=O)CC23CC4CC(CC(C4)C2)C3)cc1 | 5.38% (inactive) | -0.346%
90 | Clc1ccc(Nc2nc(-c3ccccn3)cs2)nc1 | 101% (active) | 101%
91 | O=C(CC(SCc1ccco1)c1cccc([N+](=O)[O-])c1)c1ccco1 (stereo not given) | 96.9% (active) | 97.7%
92 | O=C(CSc1nnc(-c2cccnc2)o1)N1CCC(Cc2ccccc2)CC1 | 95.4% (active) | 86.2%
93 | COc1ccccc1N1C(=O)c2cccc3cc([N+](=O)[O-])cc(c23)C1=O | 89.8% (active) | 95.8%
94 | COc1cccc(-c2nnc(NC(=O)C=Cc3cccs3)o2)c1 | -4.21% (inactive) | 4.98%
95 | O=C(NC12CC3CC(CC(C3)C1)C2)N1CCN(c2cccc(C(F)(F)F)c2)CC1 | 100% (active) | 94.4%
